# Test results reported in paper PMC7862700, “An all-to-all approach to the identification of sequence-specific readers for epigenetic DNA modifications on cytosine”.
# Tests used:
# Assay in all cases: DAPPL (digital affinity profiling via proximity ligation, sequencing); 10 mM Tris-HCl pH 7.5, 50 mM NaCl, 1 mM DTT, 4% glycerol, room temperature, 30 min; GST-TFs on glutathione beads, 16-mer random dsDNA library, 0.1% formaldehyde crosslink after washing; high values mean tight binding
# Conditions in all cases: protein: recombinant; tags: N-terminal GST; dsDNA, one strand shown
# ETV1 = ETV1 (Homo sapiens, UniProt P50549 1-477)
# In short: (§1)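 Human transcription factors carrying a GST fusion were produced in yeast, bound to glutathione beads, tagged with DNA barcodes and pooled together with a tag-only sample. Each pool was held with 200 nmole of a random double-stranded 16-mer DNA library in Tris/NaCl/DTT/glycerol buffer for 30 min at room temperature, then washed, crosslinked in 0.1% formaldehyde, proximity-ligated with BsaI/T4 ligase (1 h, 37 °C), PCR-amplified and sequenced on an Illumina NextSeq500. Binding signal is the read frequency of each hexamer for a given factor divided by its frequency in the tag-only sample.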
# ERF = molecular target: T1, ERF (Homo sapiens, UniProt P50548 1-548)
# T1 sequence: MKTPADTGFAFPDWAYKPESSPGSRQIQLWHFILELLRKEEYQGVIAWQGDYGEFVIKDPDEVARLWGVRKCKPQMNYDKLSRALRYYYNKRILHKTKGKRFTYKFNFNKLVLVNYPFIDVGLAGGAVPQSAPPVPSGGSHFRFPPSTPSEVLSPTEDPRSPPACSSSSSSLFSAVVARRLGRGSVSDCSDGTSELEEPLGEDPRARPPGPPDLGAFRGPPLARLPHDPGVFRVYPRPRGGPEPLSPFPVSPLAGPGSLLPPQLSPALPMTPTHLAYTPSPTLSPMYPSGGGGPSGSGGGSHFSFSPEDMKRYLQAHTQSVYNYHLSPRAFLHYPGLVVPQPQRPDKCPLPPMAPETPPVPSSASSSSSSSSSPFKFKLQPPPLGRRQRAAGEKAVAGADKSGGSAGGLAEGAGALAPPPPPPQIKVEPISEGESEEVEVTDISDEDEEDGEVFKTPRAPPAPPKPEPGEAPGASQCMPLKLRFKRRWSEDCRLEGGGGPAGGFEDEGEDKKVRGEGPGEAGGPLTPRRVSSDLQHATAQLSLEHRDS
# In short: as §1
# ETV3L = molecular target: T2, ETV3L (Homo sapiens, UniProt Q6ZN32 1-361)
# T2 sequence: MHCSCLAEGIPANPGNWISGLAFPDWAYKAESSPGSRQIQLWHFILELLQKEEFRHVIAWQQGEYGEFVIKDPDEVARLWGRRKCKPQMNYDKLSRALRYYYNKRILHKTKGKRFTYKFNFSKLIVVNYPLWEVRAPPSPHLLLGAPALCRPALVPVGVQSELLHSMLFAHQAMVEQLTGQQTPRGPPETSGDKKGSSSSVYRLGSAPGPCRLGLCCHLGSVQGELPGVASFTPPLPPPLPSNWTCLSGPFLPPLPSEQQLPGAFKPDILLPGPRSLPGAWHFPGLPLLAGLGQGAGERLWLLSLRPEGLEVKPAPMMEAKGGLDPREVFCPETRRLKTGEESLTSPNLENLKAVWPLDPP
# In short: as §1
# ETS2 = molecular target: T3, ETS2 (Homo sapiens, UniProt P15036 1-469)
# T3 sequence: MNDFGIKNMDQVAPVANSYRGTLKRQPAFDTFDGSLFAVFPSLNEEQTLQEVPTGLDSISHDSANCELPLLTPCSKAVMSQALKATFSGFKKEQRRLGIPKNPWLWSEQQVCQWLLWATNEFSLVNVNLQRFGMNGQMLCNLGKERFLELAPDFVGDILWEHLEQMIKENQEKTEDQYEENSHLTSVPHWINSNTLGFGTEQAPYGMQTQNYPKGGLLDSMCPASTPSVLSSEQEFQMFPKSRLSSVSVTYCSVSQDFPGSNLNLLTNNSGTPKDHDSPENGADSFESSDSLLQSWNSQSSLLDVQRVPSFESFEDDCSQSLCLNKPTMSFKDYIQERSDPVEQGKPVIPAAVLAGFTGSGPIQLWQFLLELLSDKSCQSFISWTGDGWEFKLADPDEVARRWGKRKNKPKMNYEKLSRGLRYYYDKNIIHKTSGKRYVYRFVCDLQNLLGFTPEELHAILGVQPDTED
# In short: as §1
# SPDEF = molecular target: T4, SPDEF (Homo sapiens, UniProt O95238 1-335)
# T4 sequence: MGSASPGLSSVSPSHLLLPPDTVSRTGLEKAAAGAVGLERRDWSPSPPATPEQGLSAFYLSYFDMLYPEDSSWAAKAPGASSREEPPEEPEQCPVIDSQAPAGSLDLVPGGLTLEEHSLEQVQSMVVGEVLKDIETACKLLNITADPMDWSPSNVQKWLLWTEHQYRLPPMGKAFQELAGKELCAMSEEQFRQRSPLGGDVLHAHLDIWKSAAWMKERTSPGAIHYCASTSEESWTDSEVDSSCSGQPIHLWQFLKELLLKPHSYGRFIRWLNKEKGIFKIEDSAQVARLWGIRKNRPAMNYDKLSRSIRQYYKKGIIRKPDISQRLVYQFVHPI
# In short: as §1
# ETV7 = molecular target: T5, ETV7 (Homo sapiens, UniProt Q9Y603 1-341)
# T5 sequence: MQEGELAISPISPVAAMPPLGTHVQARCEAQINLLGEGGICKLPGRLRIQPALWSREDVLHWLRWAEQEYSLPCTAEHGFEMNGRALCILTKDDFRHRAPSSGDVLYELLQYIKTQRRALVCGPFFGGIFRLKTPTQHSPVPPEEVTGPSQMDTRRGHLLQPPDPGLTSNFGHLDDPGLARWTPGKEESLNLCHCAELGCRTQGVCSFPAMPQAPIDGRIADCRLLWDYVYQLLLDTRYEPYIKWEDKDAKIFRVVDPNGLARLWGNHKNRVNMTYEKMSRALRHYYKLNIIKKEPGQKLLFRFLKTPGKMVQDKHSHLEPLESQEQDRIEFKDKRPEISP
# In short: as §1
# ELF5 = molecular target: T6, ELF5 (Homo sapiens, UniProt Q9UKW6-2 1-255)
# T6 sequence: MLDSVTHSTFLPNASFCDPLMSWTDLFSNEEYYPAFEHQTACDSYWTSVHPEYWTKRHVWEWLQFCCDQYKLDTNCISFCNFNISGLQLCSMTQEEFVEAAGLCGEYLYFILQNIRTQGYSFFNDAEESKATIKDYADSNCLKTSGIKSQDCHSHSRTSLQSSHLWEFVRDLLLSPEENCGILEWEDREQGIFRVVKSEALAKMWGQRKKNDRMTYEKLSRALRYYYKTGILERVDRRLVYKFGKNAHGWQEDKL
# In short: as §1
# ETV3 = molecular target: T7, ETV3 (Homo sapiens, UniProt P41162-2 1-143)
# T7 sequence: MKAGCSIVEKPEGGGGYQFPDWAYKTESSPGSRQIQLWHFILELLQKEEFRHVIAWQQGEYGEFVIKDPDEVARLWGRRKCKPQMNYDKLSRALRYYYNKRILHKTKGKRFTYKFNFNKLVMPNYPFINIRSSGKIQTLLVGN
# In short: as §1
# ETV6 = ETV6 (Homo sapiens, UniProt P41212 1-452)
# In short: as §1
# ETV1, sequence (P50549 whole entry, the tested form may be a part): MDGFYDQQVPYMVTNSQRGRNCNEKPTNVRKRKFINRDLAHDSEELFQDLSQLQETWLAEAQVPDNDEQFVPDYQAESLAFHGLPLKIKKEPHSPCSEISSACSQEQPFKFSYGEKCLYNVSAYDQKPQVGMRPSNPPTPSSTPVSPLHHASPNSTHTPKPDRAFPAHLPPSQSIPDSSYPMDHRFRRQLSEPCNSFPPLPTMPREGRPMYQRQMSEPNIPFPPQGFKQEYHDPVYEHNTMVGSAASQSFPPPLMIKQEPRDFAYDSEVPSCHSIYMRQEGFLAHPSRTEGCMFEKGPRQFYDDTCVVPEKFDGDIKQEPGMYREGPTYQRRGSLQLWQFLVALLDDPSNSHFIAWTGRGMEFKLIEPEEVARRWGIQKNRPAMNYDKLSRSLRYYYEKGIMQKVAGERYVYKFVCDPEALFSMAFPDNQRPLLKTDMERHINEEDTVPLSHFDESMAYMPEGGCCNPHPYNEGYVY
# ETV6, sequence (P41212 whole entry): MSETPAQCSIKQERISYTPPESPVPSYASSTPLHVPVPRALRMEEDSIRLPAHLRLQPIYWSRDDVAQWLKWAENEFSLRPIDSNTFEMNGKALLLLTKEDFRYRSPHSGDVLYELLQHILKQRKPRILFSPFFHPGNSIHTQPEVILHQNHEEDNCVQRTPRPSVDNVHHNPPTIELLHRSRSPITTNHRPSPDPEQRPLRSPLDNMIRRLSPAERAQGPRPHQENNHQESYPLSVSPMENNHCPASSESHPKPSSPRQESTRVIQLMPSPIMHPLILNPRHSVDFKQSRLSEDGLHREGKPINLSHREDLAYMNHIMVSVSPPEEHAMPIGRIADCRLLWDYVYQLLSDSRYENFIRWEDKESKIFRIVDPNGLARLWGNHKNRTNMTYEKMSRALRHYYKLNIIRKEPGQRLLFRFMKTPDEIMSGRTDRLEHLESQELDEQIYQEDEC
sequence,measurement,setting,value
TTCTAC,binding signal,ETV1,"1.56 fold enrichment (6-mer frequency, TF over GST control)"
same,binding signal,ERF,"1.7 fold enrichment (6-mer frequency, TF over GST control)"
same,binding signal,ETV3L,"1.51 fold enrichment (6-mer frequency, TF over GST control)"
same,binding signal,ETS2,"1.62 fold enrichment (6-mer frequency, TF over GST control)"
same,binding signal,SPDEF,"1.5 fold enrichment (6-mer frequency, TF over GST control)"
same,binding signal,ETV7,"1.54 fold enrichment (6-mer frequency, TF over GST control)"
same,binding signal,ELF5,"1.54 fold enrichment (6-mer frequency, TF over GST control)"
same,binding signal,ETV3,"1.41 fold enrichment (6-mer frequency, TF over GST control)"
same,binding signal,ETV6,"1.49 fold enrichment (6-mer frequency, TF over GST control)"
